SMN2 splice up = increases expression of the SMN2 splice variant; HEK293 SMN2-luciferase splicing reporter, luminescence, 30-36 h; Potency, µM (doses to about 46.1 µM), hits mostly activators; 210,000 tested, 2.8% active; AID 1458; note: nearly all actives have a fitted effect of over 55% in size
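HEK293 cells carry an SMN2 minigene-luciferase reporter in which exon 7 inclusion puts luciferase in frame. Cells were seeded at 2000 cells/well, attached for 10-12 hours, then exposed to compounds for 30-36 hours at 37C before ONE-Glo luminescence.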
FLuc counter = counter-screen for miR-21 project: firefly luciferase inhibitors or activators; P08659; purified FLuc, Km substrates, luminescence inhibition; Potency, µM (series often up to 57.5 µM), most hits filed as inhibitors; 360,000 tested, 6.9% active; AID 588342; note: nearly all actives have a fitted effect of over 55% in size
Target sequence (P08659 whole entry, looked up): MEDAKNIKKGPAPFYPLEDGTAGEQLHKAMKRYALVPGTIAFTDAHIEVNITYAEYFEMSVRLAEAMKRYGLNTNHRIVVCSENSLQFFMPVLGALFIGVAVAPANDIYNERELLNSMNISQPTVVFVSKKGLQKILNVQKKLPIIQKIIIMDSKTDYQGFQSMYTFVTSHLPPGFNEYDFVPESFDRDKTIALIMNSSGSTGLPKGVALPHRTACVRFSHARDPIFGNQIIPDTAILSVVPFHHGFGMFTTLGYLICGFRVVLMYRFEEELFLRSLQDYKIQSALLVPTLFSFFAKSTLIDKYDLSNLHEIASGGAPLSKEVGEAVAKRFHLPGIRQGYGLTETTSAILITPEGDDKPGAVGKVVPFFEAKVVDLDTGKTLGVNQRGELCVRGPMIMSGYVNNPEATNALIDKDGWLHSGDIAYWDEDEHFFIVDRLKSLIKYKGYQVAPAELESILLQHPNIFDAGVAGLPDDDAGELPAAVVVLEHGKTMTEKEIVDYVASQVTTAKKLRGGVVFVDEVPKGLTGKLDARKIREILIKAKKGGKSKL
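Purified P. pyralis luciferase, 10 nM final, with Km-level 10 uM D-luciferin and 10 uM ATP in 50 mM Tris acetate pH 7.5, 10 mM Mg acetate, 0.01% Tween-20, 0.05% BSA; 6-point qHTS titration about 60 µM downward; luminescence read.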
NPC1 prom act = activates the NPC1 promoter | AID 485313 | 320,000 tested, 2.4% active | Potency, µM (doses to about 9.22 µM), most hits filed as activators | Huh7 NPC1 promoter luciferase reporter, 24 h; note: nearly all actives have a fitted effect of over 60% in size
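Luciferase expression driven by the NPC1 promoter was measured in stably transfected Huh7 cells after a 24 h compound incubation, using a luciferase reagent and a luminescence read.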
Rab9 promoter act = activates the Rab9 promoter; Huh7 Rab9 promoter-luciferase reporter, luminescence, 24 h; Potency, µM (series often up to 9.22 µM), most hits filed as activators; 320,000 tested, 2.8% active; AID 485297; note: nearly all actives have a fitted effect of over 60% in size
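Huh7 reporter line, Rab9 promoter upstream of luciferase. Compound exposure 24 h at 37 °C in reduced-serum medium with 10% FBS. Read-out: luminescence.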
ELG1 genotox = induces genotoxicity in HEK293T cells with luciferase-tagged ELG1. HEK293T ELG1-luciferase reporter, luminescence, 16 h. Potency, µM (series often up to 46 µM), actives largely listed as activators. 330,000 tested, 1.3% active; note: nearly all actives have a fitted effect of over 60% in size
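Step 1: seed 2,000 HEK293T ELG1-luciferase cells per well. Step 2: add compound or DMSO, incubate 16 hr at 37 °C. Step 3: ONE-Glo, 30 min at room temperature, read luminescence.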
ELG1 DNA repair = blocks ELG1-dependent DNA repair in HEK293T cells | HEK293T ELG1-luciferase reporter, luminescence, 16 h; DNA damage induced by 5-fluorouridine | Potency, µM (series often up to 46.1 µM), most hits filed as inhibitors | 330,000 tested, 2.3% active | AID 504467; note: nearly all actives have a fitted effect of over 55% in size
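5-Fluorouridine DNA damage + compound/DMSO, 2,000 cells/well, 16 h, 37 °C/5% CO2. ONE-Glo, 30 min RT, luminescence. Readout = decrease in reporter signal.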
Numbers stand for hits; 0 = inactive; ? = inconclusive; - = no result shown; [ ] = another dose, or the depositor's remark. Hits are enriched below; roughly 9.4% of the tested compounds scored in any of these assays. Calls come from the whole dose curve; as a rule, active = well fitted curve in the direction sought with a large enough effect; inconclusive = small, poorly fitted or top-dose-only effect, or another doubt; inactive = no such curve, though single readings can be large; an effect the other way counts as inactive or inconclusive.

SMILES | SMN2 splice up | FLuc counter | NPC1 prom act | Rab9 promoter act | ELG1 genotox | ELG1 DNA repair
O=C(O)CNC(=O)[C@H]1NC(C(F)(F)F)(C(F)(F)F)OC1(C(F)(F)F)C(F)(F)F | 0[9.22 µM] | - | - | - | - | -
CCSc1ncc(/C=N/Nc2ccc(Cl)cc2)n1C | 20µM | 3µM | 1.6µM | 2.8µM | ? | ?
CN1c2ccccc2Oc2nnc(N3CCN(Cc4ccccc4)CC3)cc21 | - | 19µM | 0 | ? | 0 | ?
CCOC(=O)Cc1ccc(NC(=O)c2ccc(C(C)(C)C)cc2)cc1 | 0 | 1.07µM | 0 | 0 | 0 | 18.4µM
Cc1ccc(NC(=O)N(Cc2c[nH]c3ccccc23)C2CCCCCC2)cc1C | 0 | 0 | - | - | - | -
COc1cccc(N(C(=O)CNC(=O)c2ccco2)C(C(=O)NC2CCCC2)c2cccnc2)c1 (centres undefined) | - | 0 | 0 | 0 | 0 | 0
O=c1c2cnn(-c3ccc(Cl)cc3)c2ncn1Cc1ccc(Cl)cc1Cl | 0 | 0 | - | - | - | -
Cc1ccc(-c2nnc(Nc3ccc4c(c3)OCO4)c3ccccc23)cc1S(N)(=O)=O | 0 | 23.9µM | 0 | 0 | 0 | 16.4µM
Cc1ccc(-n2nnnc2CNC(=O)c2ccccc2)cc1C | - | 0 | - | - | - | -
CSc1nc2ccc(NC(=O)C3=NNC(=O)CC3)cc2s1 | 0 | ? | 0 | 0 | 0 | ?
COc1ccc(C(=O)Nc2cc(OC)cc(OC)c2)cc1 | 25µM | 4.8µM | 2µM | 1.8µM | ? | ?
COC(=O)c1cnn(-c2nc(-c3ccccc3)cs2)c1N | - | 2.69µM | ? | ? | ? | ?
C[C@H]1CN(CCO)CCN1c1ccccc1 | 0[9.22 µM] | - | - | - | - | -
CC(=O)Oc1oc(-c2ccccc2)nc1/C=N/c1ccccn1 | ? | 21µM | 0 | 0 | ? | ?
CC(C)(C)C(=O)Nc1ccc(NC(=O)c2ccco2)nc1 | - | 0.17µM | 0 | 0 | ? | ?
O=C(c1ccccc1)c1c[nH]c2cc3c(cc2c1=O)OCCO3 | 22.4µM | ? | 0 | ? | 0 | ?
CCCC(=O)Nc1ccc(Oc2ccc(NC(=O)CCC)cc2)cc1 | 0 | 0 | 0 | 0 | 0 | 0
CCn1c(C(=O)N2CCC(C(=O)N3CCN(c4cccc(C)c4C)CC3)CC2)cc2sccc21 | 0 | 0 | - | - | - | -
CCc1ccc(/C=C2\SC(=S)N(CCC(=O)N3CCN(C)CC3)C2=O)cc1 | 0 | 2.69µM | 0 | 0 | 0 | 0
CC1=NN(c2nc(-c3ccc(C)cc3)cs2)C(=O)C1N=Nc1ccccc1O (centres undefined) | - | 11µM | 0 | 0 | 0 | ?
CC(=O)N1N=C(c2c(-c3ccccc3)c3cc(Br)ccc3[nH]c2=O)CC1c1ccco1 (centres undefined) | - | 0 | 0 | 0 | 0 | ?
N#Cc1ccc(CSc2ccccn2)c(Cl)c1 | - | 0 | 0 | 0 | 0 | ?
O=C(COC(=O)c1ccccn1)NC12CC3CC(CC(C3)C1)C2 | 0 | 21.3µM | 0 | 0 | 0 | 0
CCSc1ccc(-c2cccc([N+](=O)[O-])c2)nn1 | ? | ? | ? | 3.2µM | ? | ?
O=C(NC1CC1)c1cc(-c2ccco2)nc2ccccc12 | - | 0 | 0 | 0 | 0 | 0
SMILES | SMN2 splice up | FLuc counter | NPC1 prom act | Rab9 promoter act | ELG1 genotox | ELG1 DNA repair
CN1/C(=C/c2cccc[n+]2CCO)Sc2ccccc21 | - | 0 | 0 | 0 | 0 | 0
Cc1ccc(NC(=O)COc2ccc3c(c2)OCO3)c(Cl)c1 | - | 1.5µM | 2.8µM | ? | ? | ?
O=C(CCCn1c(=S)[nH]c2cc3c(cc2c1=O)OCO3)N1CCN(c2ccc(F)cc2)CC1 | 0 | 0 | 0 | 0 | 0 | 16µM
CCC(=O)N1N=C(c2ccc(Cl)cc2)CC1c1ccco1 (centres undefined) | - | 0 | 0 | 0 | 0 | 0
C[C@H](CO)N1C[C@H](C)[C@@H](CN(C)S(C)(=O)=O)Oc2c(NC(=O)Nc3ccc4c(c3)OCO4)cccc2C1=O | - | - | - | - | 0 | 0
CCOc1ccc(-n2nc(CO)c(C(=O)NCc3ccccn3)n2)cc1 | 0 | ? | - | - | - | -
COc1ccc(Cl)cc1NC(=O)C(C)n1nnc2sc3c(c2c1=O)CCCC3 (centres undefined) | 0 | 0 | - | - | - | -
CC(=O)Nc1ccc(S(=O)(=O)N2CCC(C(=O)Nc3nccs3)CC2)cc1 | - | 0 | 0 | 0 | 0 | 0
C/C(=N\NC(=O)c1ccncc1)c1cc2ccccc2o1 | 0 | 0 | 0 | 0 | 0 | 0
